Compound activity deposited in PubChem by Sanford-Burnham Center for Chemical Genomics.
Rows were chosen to be rich in hits. Some 2.7% of all compounds tested hit in one or more screens of this group.
MPTP block: blocks calcium-induced mitochondrial swelling; isolated mouse mitochondria, Ca2+ swelling absorbance, 30 min; inhibition, % at 10 µM; 1.4% of 360,000 active; AID 602449;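 active = inhibition of 50% or more, scaled per plate between neutral and stimulator controls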;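 also: 0% = DMSO wells given calcium and 100% = 1 mM EGTA wells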
H9c2 TAG inh: triacylglycerol accumulation inhibition; H9c2 cells, Nile Red lipid (TAG) fluorescence; cells loaded with 200 µM oleic acid; 0.66% of 230,000 active; inhibition, % at 12.5 µM;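 active = pattern-corrected inhibition of lipid staining of at least 50% with the nuclear-stain viability signal not falling by more than 50%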;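 also: 0% = DMSO wells and 100% = triacsin C control wells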
NadD inh: blocks S. aureus nicotinate mononucleotide adenylyltransferase | purified NadD enzyme, colorimetric absorbance read-out | inhibition, % at 20 µM | 0.78% of 360,000 active | AID 602399; in the data active = inhibition above about 26%
aDG glyco act: alpha-DG glycosylation activation; Pro5-aDG cells, alpha-DG glycosylation AlphaScreen (IIH6); 0% Pro5, 100% B10-LARGE cell signal; AID 624168; 0.22% of 360,000 active; activation, % at 10 µM;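 active = activation of at least 8% versus controls, or a plate z-score of at least 8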;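 also: Pro5 are CHO cells carrying HIG-tagged alpha-DG that lacks glycosylation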
Rh123 counter: Rhodamine 123 counter-screen of mitochondrial pore hits | 78% of 5,000 active | isolated mitochondria, membrane potential, Rhodamine 123 fluorescence | inhibition, % at 10 µM | shares compounds with MPTP block | AID 624504; in the data active = inhibition above about 22%;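 also: 0% = DMSO vehicle and 100% = positive control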
aDG glyco conf: alpha-DG glycosylation activation, confirmation. shares compounds with aDG glyco act. Pro5-aDG cells, IIH6 AlphaLISA; scaled to LARGE-overexpressing B10 cells as 100%. activation, % at 10 µM (by protocol). 17% of 600 active. AID 651671;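 active = activation of at least 7% in one or more replicates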;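 also: cells exposed to compound for two days before detection; 0% = DMSO-treated Pro5 cells and 100% = DMSO-treated B10-LARGE cells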
H9c2 TAG conf: triacylglycerol accumulation inhibition, confirmation; shares compounds with H9c2 TAG inh; H9c2 lipid accumulation, Nile Red fluorescence; cells loaded with 200 µM oleic acid; inhibition, % at 12.5 µM; AID 651629; 71% of 990 active;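 active = mean inhibition across replicates of 40% or more; inactive = mean inhibition below 40%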;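 also: plate controls were DMSO only wells for no effect and Triacsin C treated wells for full effect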
The depositor's hits bear a star; x = no result shown.

SMILES | MPTP block | H9c2 TAG inh | NadD inh | aDG glyco act | H9c2 TAG conf | others
O=C1NC(=S)NC(=O)C1=Cc1c(Cl)cccc1Cl | 12 | 15 | 10 | 0 | x
CC1=CC(=C2C(=O)NC(=S)NC2=O)C=C(C(F)(F)F)N1Cc1ccccc1 | 15 | 54* | 0 | 0 | 28
Cc1cccc(C)c1-n1nnnc1C(C1CC1)N1CCC2(CC1)C(=O)NCN2c1ccccc1 (stereo not drawn) | -2 | x | 3 | 0 | x
COC(=O)[C@@H]1N=C(c2ccc(OC)cc2)O[C@]12C(=O)N(C)c1ccc(Cl)cc12 | -2 | x | -2 | 0 | x
CC(=O)OC12COC1CC(O)C1(C)C(=O)C(O)C3=C(C)C(O)CC(O)(C(OC(=O)c4ccccc4)C21)C3(C)C (stereo not drawn) | 0 | 65* | 3 | 0 | 85*
COc1cc(/C=C2\C(=O)NC(=O)N(c3ccccc3)C2=O)cc(OC)c1OC | -5 | -20 | 5 | 0 | x
Cc1ccnc(-n2c(C)nc3ccccc3c2=O)c1 | 2 | 4 | -5 | 7.8* | x | aDG glyco conf=0.6*
O=c1[nH]c(=O)n(CCC2=CCCCC2)c(O)c1/C=N/Nc1ccccc1 | 3 | x | 1 | 0 | x
CCC1(CCC(C)C)C(=O)NC(=O)N(c2ccccc2)C1=O (stereo not drawn) | 1 | x | 9 | 0 | x
COc1cccc(N=Nc2c(O)[nH]c(=S)[nH]c2=O)c1 | 2 | 57* | -3 | 0 | 47*
COc1cc2c(c(OC)c1OC)-c1ccc(O)cc1C(NC(C)=O)CC2 (stereo not drawn) | -3 | 52* | 0 | 0 | 58*
C=CC12CN(C)C3C4COC(CC41)C1(C(=O)Nc4ccccc41)C32 (stereo not drawn) | 1 | x | 0 | 0 | x
Cc1ccc(S(=O)(=O)N2Cc3cc(N4CCOCC4)ccc3-n3nncc3C2)cc1 | 1 | x | -6 | 0 | x
COCCCn1c(N)c(C(=O)Nc2ccccc2)c2nc3ccccc3nc21 | 2 | 59* | -9 | 0 | 72*
COc1ccc(C(SCC(NC(=O)OCc2ccccc2)C(=O)O)c2ccc(OC)cc2)cc1 (stereo not drawn) | 0 | 10 | 1 | 0 | x
CC(=O)c1cn(CCCOc2ccccc2)c2ccccc12 | 82* | -6 | -8 | 6.3* | x | Rh123 counter=56*;aDG glyco conf=0
COc1ccc(C[C@@H]2c3cc(O)c(OC)cc3CCN2C)cc1O | -2 | 68* | 2 | 0 | 10
COC(=O)C1=C(c2ccc(OCc3ccccc3)cc2)C[C@@H]2CC[C@H]1N2C(=O)NCc1ccc(OC)c(OC)c1 | -1 | 53* | 0 | 0 | 29
CN(Cc1ccccc1)Cc1ccccc1OC(=O)N(C)C | 1 | -26 | -3 | 58* | x | aDG glyco conf=0
CCCCCN1C(=O)c2cc(OC)ccc2[C@@]2(C(=O)OCC)Cc3cc(Cl)ccc3[C@@H]12 | -2 | x | 0 | 0 | x
